# Assay outcomes (PubChem BioAssay)
# SMN2 splice enh: SMN2 splice variant enhancement; HEK293 SMN2-luciferase splicing reporter, luminescence, 30-36 h; Potency, µM (top dose mostly 46.1 µM), hits mostly activators; 210,000 compounds, 2.8% hits; AID 1458; further: nearly all actives have a fitted effect of over 55% in size
#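 qHTS luciferase splicing reporter: luminescence rises when SMN2 exon 7 is included in transfected HEK293 cells. Compound exposure lasted 30-36 h at 37C, with 4.5 mM final sodium butyrate as control, followed by a ONE-Glo read.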
# Rab9 promoter act: activators of Rab9 promoter. Huh7 Rab9 promoter-luciferase reporter, luminescence, 24 h. Potency, µM (doses to about 9.22 µM), usual class: activators. 320,000 compounds, 2.8% hits; further: nearly all actives have a fitted effect of over 60% in size
#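 Cell-based reporter: Huh7 stable for Rab9 promoter-driven luciferase, plated in reduced-serum medium with 10% FBS at 1500 cells/well, compound-treated 24 h at 37 °C, luminescence read after 10 min reagent.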
# ELG1 genotox: induces genotoxicity in HEK293T cells with luciferase-tagged ELG1 | HEK293T ELG1-luciferase reporter, luminescence, 16 h | AID 504466 | 330,000 compounds, 1.3% hits | Potency, µM (series often up to 46 µM), most hits filed as activators; further: nearly all actives have a fitted effect of over 60% in size
#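 DMSO vehicle served as control against compound-treated ELG1-luciferase HEK293T cells; exposure lasted 16 hr at 37 °C and 5% CO2, followed by ONE-Glo luminescence detection after 30 min.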
# FLuc modulator: firefly luciferase modulation, counter-screen for miR-21 project; AID 588342; P08659; 360,000 compounds, 6.9% hits; purified FLuc, Km substrates, luminescence inhibition; Potency, µM (highest dose often 57.5 µM), usual class: inhibitors; further: nearly all actives have a fitted effect of over 55% in size
# Target sequence (P08659 whole entry, looked up): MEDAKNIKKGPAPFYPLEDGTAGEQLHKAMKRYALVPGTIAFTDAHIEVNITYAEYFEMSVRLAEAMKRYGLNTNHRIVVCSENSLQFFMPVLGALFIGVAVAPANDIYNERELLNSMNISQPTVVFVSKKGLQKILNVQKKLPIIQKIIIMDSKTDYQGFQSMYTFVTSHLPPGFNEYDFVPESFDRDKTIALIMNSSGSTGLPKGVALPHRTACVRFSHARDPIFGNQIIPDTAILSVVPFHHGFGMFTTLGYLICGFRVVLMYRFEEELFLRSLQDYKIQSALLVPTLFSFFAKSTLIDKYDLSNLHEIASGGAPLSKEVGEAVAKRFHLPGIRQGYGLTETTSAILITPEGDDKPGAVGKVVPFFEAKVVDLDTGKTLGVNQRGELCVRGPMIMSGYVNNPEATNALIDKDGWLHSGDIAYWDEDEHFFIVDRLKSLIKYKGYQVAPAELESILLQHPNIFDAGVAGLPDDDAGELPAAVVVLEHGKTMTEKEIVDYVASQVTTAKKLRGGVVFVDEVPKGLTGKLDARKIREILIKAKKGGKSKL
#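 Purified P. pyralis luciferase, 10 nM final, with Km-level 10 uM D-luciferin and 10 uM ATP in 50 mM Tris acetate pH 7.5, 10 mM Mg acetate, 0.01% Tween-20, 0.05% BSA; 6-point qHTS titration about 60 µM downward; luminescence read.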
# KinaseGlo FLuc: Kinase-Glo luciferase inhibition (counter-screen). Q27757. Potency, µM (highest dose often 38.3 µM), actives largely listed as inhibitors. Kinase-Glo luciferase, ATP luminescence, 8 min. 200,000 compounds, 0.28% hits; further: nearly all actives have a fitted effect of over 60% in size
#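 Light output from Kinase-Glo luciferase with luciferin and 10 uM ATP in 50 mM imidazole pH 7.2, KCl, MgCl2, Tween 20, BSA; compound pin-delivered, 8-min ambient incubation, then luminescence read.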
# NPC1 promoter act: activators of NPC1 promoter; Potency, µM (highest dose often 9.22 µM), hits mostly activators; Huh7 NPC1 promoter luciferase reporter, 24 h; AID 485313; 320,000 compounds, 2.4% hits; further: nearly all actives have a fitted effect of over 60% in size
#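 In 1536-well qHTS, Huh7 cells harboring an NPC1 promoter–luciferase construct received compound for 24 h; activation was quantified by luminescence following luciferase reagent addition.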
# A number is an active result; n = inactive; u = inconclusive; x = no result given; [ ] = remark or other dose. Shown are actives, neighbours in structure and some others; about 7.3% of the full set was active somewhere. The call rests on the fitted dose curve; in most records, active means well fitted curve in the direction sought with a large enough effect; inconclusive means small, poorly fitted or top-dose-only effect, or another doubt; inactive means no such curve, though single readings can be large; an effect the other way counts as inactive or inconclusive.
SMILES,SMN2 splice enh,Rab9 promoter act,ELG1 genotox,FLuc modulator,KinaseGlo FLuc,NPC1 promoter act
Cc1c(C(=O)NCc2cccs2)oc2ccc(Br)cc12,n,n,18.4µM,19µM,n,n
CCN(CC)C(=O)c1c(-c2ccccc2)c(-c2ccccc2)nn(CC)c1=O,u,x,x,n,x,x
COc1ccc(-c2cn3nc(N4CCC(C(=O)Nc5ccc(C)cc5)CC4)sc3n2)cc1,x,x,x,n,x,x
CC(=O)Oc1ccc2cc(-c3nc4ccccc4n3C)c(=O)oc2c1,u,2.8µM,u,u,n,u
COc1ccc([C@@H](C)NC(=O)c2ccc3oc(C(C)C)nc3c2)cc1,x,u,n[9.26 µM],17µM,x,u
CCc1ccc(S(=O)(=O)Nc2cc(-c3cn4ccccc4n3)ccc2C)cc1,n,x,x,u,x,x
N/C(=N\OC(=O)c1ccc(Br)cc1)c1cccc([N+](=O)[O-])c1,x,n,u,0.849µM,x,u
COc1cc(NC(=O)CSc2cc(=O)n(C)c3ccccc23)cc(OC)c1OC,n,x,x,n,x,x
O=C1OC(c2ccccc2)=N/C1=C\N1CCCCC1,u,3.55µM,u,9.53µM,n,2.82µM
CN(C)c1ccc(/C=C/c2ccc3ccccc3n2)cc1,x,u,u,0.067µM,x,n
Cc1cccc(NC(=O)c2ccc(COc3ccccc3)o2)n1,x,n,n,16.9µM,x,n
O=S(=O)(c1ccccc1)c1nnn2c1nc(NCc1ccc(F)cc1)c1sccc12,x,x,x,n,x,x
CC(C)c1ccc(NC(=O)COc2ccccc2)cc1,x,u,u,17µM,x,u
Cc1ccc(C(=O)c2oc3ccccc3c2NC(=O)COc2ccccc2Cl)cc1,n,x,x,n,x,x
COCCn1c(-c2ccc(OC)cc2)nc2ccccc21,n,n,n,19µM,n,n
CCN(C(=O)COC(=O)/C(C#N)=C/c1ccc(N(C)C)cc1)C1CCS(=O)(=O)C1 (centres undefined),x,x,n,x,x,x
COc1cc(C(=O)Nc2ccc(-c3cc(C(F)(F)F)nn3-c3ccccc3)cc2)cc(OC)c1OC,n,x,x,n,x,x
N[C@H]1[C@@H](C(=O)O)[C@H]2C=C[C@H]1C2,n[9.22 µM],x,x,x,n[7.66 µM],x
Nc1ccc(NC(=O)c2cccs2)cc1,x,n,n,n,n,n
COc1ccc(-c2cc(C(=O)OCC(=O)Nc3ccc4c(c3)OCO4)c3ccccc3n2)cc1,13µM,n,n,u,n,n
COc1ccc(OC)c(Nc2nc(-c3sc(C)nc3C)cs2)c1,n,n,n,u,n,n
O=C(O)c1ccc(NC(=O)c2ccccc2NC(=O)c2ccccc2Cl)cc1,x,n,n,19µM,x,n
Cc1ccc(CNC(=O)c2cccc(-n3cnc4cccnc43)c2)cc1,x,x,x,n,x,x
COc1cccc(-c2nc(-c3ccccn3)no2)c1,n,0.112µM,n,0.338µM,7.94µM,u
COc1ccc(C)cc1NC(=O)NCc1ccc2c(c1)CCN2C(=O)c1ccccc1,x,x,x,n,x,x
SMILES,SMN2 splice enh,Rab9 promoter act,ELG1 genotox,FLuc modulator,KinaseGlo FLuc,NPC1 promoter act
CNc1c([N+](=O)[O-])cnn1-c1ccccc1Cl,n,n,n,15µM,n,n
COc1ccc(CCNC(=O)Nc2ccc3c(c2)OCO3)cc1OC,x,n,n,n,n,n
Fc1ccccc1-n1ncc2c1ncn1nc(COc3ccc(Cl)cc3)nc21,n,x,x,n,x,x
Cc1cccc(OCc2nnc(NC(=O)c3cccs3)s2)c1,n,n,n,n,n,n
O=C(Nc1ccc(O)c(C(=O)O)c1)Oc1ccccc1,x,n,n,13µM,x,n
COc1ccc(-c2cc3ccccc3cn2)cc1,x,0.63µM,2.6µM,0.85µM,x,0.63µM
Cc1cc(C(=O)COC(=O)c2ccco2)c(C)n1Cc1ccco1,n,1.4µM,2.6µM,0.21µM,n,u
Cc1cc2nc3c(=O)[nH]c(=O)nc-3n(CC(O)C(O)C(O)COP(=O)(O)O)c2cc1C (centres undefined),x,x,x,x,n,x
CCCCn1c(=N)c(S(=O)(=O)c2ccc(C)cc2)cc2c(=O)n3cc(C)ccc3nc21,x,x,x,n,x,x
Cc1cc(C)cc(NC(=O)CCc2c(C)nc3c(c2C)c(=O)n(C)c(=O)n3C)c1,n,x,x,n,x,x
Cc1cc2ccc(OC(=O)c3ccc(N=C(N)N)cc3)cc2oc1=O,n[9.22 µM],x,x,x,n[7.66 µM],x
CCc1ccc(NCc2cc3ccc(OC)cc3n(CC(=O)Nc3cccc(Cl)c3C)c2=O)cc1,x,x,x,n,x,x
CCOc1ccc(Nc2ncnc3c2cnn3-c2ccccc2)cc1,n,n,18.4µM,n,n,n
COc1ccc2c(c1)O[C@H](c1ccc3c(c1)OCO3)[C@@H](OC(=O)NCc1ccc3c(c1)OCO3)C2=O,n,x,x,x,n,x
CCN(CC)C(=O)c1sc2c(c1C)c(=O)n(-c1ccc(C)c(C)c1)c(=O)n2CC(=O)Nc1ccc(F)cc1,x,x,x,n,x,x
COc1cccc(/C=C2\Oc3cc(OCC(=O)N4CCC[C@H]4C(=O)O)ccc3C2=O)c1,x,n,n,2.7µM,x,n
S=C(N/N=C/c1ccccc1Cl)Nc1ccccc1,n,u,n,19µM,n,u
CCOc1ccc(C(=O)Nc2cc(-c3nc4ccccc4[nH]3)ccc2Cl)cc1[N+](=O)[O-],n,n,n,u,n,n
Cc1ccc(S(=O)(=O)N2CCc3cc(C(=O)N(C)Cc4ccccc4)ccc32)cc1,n,x,x,n,x,x
Cc1cc(C)cc(-c2nc(-c3ccncc3)no2)c1,n,u,20.6µM,10.7µM,n,u
N#Cc1ccc(C(=O)Nc2ccc3ccccc3c2)cc1,x,0.45µM,u,1.3µM,x,0.35µM
O=C(COc1ccccc1C(=O)c1cnn(-c2ccccc2)c1)Nc1ccccc1,25µM,u,n,1.5µM,n,n
Cc1c(C(=O)Nc2ccc(Cl)cc2)c2ccccn2c1CCc1ccncc1,n,u,n,3µM,n,u
Cn1cccc1C(=O)OCC(=O)Nc1ccc2c(c1)OCCO2,x,x,1.03µM,x,x,x
COc1cccc(C(=O)c2sc(NC(C)C)nc2N)c1,20µM,n,n,n,n,n
SMILES,SMN2 splice enh,Rab9 promoter act,ELG1 genotox,FLuc modulator,KinaseGlo FLuc,NPC1 promoter act
COc1ccccc1N1CCN(c2nc3ccccc3n3cnnc23)CC1,n,x,x,n,x,x
C=CCNC(=S)N/N=C/c1ccc(-c2ccc(OC)cc2)o1,n,n,n,19µM,n,n
COc1ccc(CNC(=O)Nc2cccc(C)c2)cc1,n,4µM,u,u,n,3.2µM
COc1ccc(N2CCN(C(=O)c3cc4ccccc4o3)CC2)cc1,x,n,n,n,x,n
Cc1ccc(NC(=O)c2ccc(Cn3cc(Cl)cn3)o2)c(C)c1,x,n,n,n,x,n
Cc1ccccc1N(C)S(=O)(=O)c1nnc(NC(=O)c2ccccc2F)s1,x,n,n,6.01µM,x,n
C/C(=N\Nc1cccc2cccnc12)c1ccccn1,2µM,0.794µM,u,0.338µM,u,3.16µM
CCOc1ccccc1NC(=O)c1c(NC(=O)Cc2ccc(OC)cc2)sc2c1CCC2,n,x,x,n,x,x
COC(=O)c1ccc(NC(=S)Nc2ccc(O)cc2)cc1,n,n,n,n,n,n
